# Hits are enriched below; roughly 4.7% of the tested compounds scored in any of these assays.
# TRHR agonist – qHTS for Small Molecule Agonists and Allosteric Enhancers of Human TRH Receptor: Primary Screen for Agonists; Thyrotropin-releasing hormone receptor (Homo sapiens), P34981; TRHR cells, calcium flux fluo-8, FDSS agonist mode; activation, % at 2 µM; actives 0.18% (n = 360,000); AID 493084, 2011
#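 Agonist-mode FDSS calcium read (Ex 480/Em 530, 1 s cycles) in 1536-well TRHR cells with fluo-8 dye, after 10-cycle baseline and 23 nL compound addition; TRH at EC20 (10 nM final) added afterwards for the enhancer phase.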
# D1 potentiator – Potentiators of Human D1 Dopamine Receptor: qHTS; potentiation, % at 10 µM; HEK293 TREx D1 cells, calcium flux, dopamine EC20 potentiation; actives 0.036% (n = 360,000); in the data active means potentiation above about 30%
# Target sequence (P21728 whole entry, looked up): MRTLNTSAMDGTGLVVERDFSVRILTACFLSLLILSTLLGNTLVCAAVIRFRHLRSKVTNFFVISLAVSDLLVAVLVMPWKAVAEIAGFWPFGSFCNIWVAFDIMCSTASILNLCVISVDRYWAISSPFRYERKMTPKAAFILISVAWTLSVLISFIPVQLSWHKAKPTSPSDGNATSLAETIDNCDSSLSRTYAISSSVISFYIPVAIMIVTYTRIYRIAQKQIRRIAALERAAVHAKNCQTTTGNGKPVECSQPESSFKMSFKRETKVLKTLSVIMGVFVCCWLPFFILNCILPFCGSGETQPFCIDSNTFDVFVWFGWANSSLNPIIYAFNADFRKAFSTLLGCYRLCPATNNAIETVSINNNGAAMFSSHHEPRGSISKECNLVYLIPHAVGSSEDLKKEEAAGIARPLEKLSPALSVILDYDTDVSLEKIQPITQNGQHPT
# D1 ag – Allosteric Agonists of the Human D1 Dopamine Receptor: qHTS; activation, % at 2 µM; AID 504660, 2011; actives 1% (n = 360,000); HEK293 T-REx D1 cells, calcium flux, agonist mode
#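 Inducible HEK293 T-REx D1 cells, force-coupled to calcium signalling, were plated at 4000 cells/well with tetracycline and held overnight at 30 C. After no-wash calcium dye loading, compound-evoked calcium rise over 180 s flagged agonists.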
# TRHR enhancer – qHTS for Small Molecule Agonists and Allosteric Enhancers of Human TRH Receptor: Primary Screen for Enhancers | TRHR cells, fluo-8 calcium fluorescence, EC20 TRH enhancement | actives 0.66% (n = 360,000) | enhancement, % at 2 µM | Thyrotropin-releasing hormone receptor (Homo sapiens), P34981; in the data active means enhancement above about 30%
#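 TRHR-expressing cells loaded with fluo-8 calcium dye were read kinetically (ex 480/em 530) during compound addition, then stimulated with an EC20 of TRH (10 nM final). Enhancement of the Gq-mediated intracellular calcium response was scored.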
# D1 antagonist – Antagonist of Human D 1 Dopamine Receptor: qHTS; D(1A) dopamine receptor (Homo sapiens), P21728; HEK293 TREx D1 cells, calcium flux, dopamine EC80; stronger effect = lower value; activity change, negative = inhibition, % at 10 µM; actives 3.2% (n = 360,000); in the data active means activity change below about -30%
#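 Cells carrying a force-coupled, tetracycline-inducible human D1 receptor report calcium flux. Each well gets a 10 s baseline, compound with 180 s monitoring, then an EC80 dopamine stimulus with a second 180 s kinetic read.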
# Hits are given with their value; n = inactive; x = not tested or not shown; ! = a repeat was not active. Unless noted, no stated cut-off is given here; in the data, active means activation above about 30%; inactive means the rest.
SMILES,TRHR agonist,D1 potentiator,D1 ag,TRHR enhancer,D1 antagonist
CCCOC(=O)c1ccc2c(c1)C(=O)N(c1ccccc1)C2=O,n,n,n,n,-35
CN(C(=O)CSc1nc2ccccc2n1CC(=O)NCc1ccc(F)cc1)c1ccc(F)cc1,n,n,n,n,-32
Cc1ccsc1C1C=C(c2cccc(Br)c2)Nc2ncnn21 (stereo not drawn),n,n,43,n,n
CC(C)CCNC(=O)c1ccc(Cn2c(SCC(=O)NC(C)C)nc3ccccc3c2=O)cc1,n,n,n,n,n
COc1ccc(NC(=O)c2sc3nc4c(cc3c2N)CN(C(C)C)CC4)c(OC)c1,n,n,n,n,n
O=C(CSc1ncc2c(n1)-c1ccccc1N(Cc1ccc(Cl)cc1)S2(=O)=O)c1ccc(Cl)cc1,n,n,n,n,n
CC(C)(C)c1ccccc1Nc1nc(C#N)nc(NC2CCCC2)n1,n,n,n,n,n
CS(=O)(=O)c1oc(-c2ccc(F)cc2)nc1S(=O)(=O)c1ccc(Cl)cc1,n,n,n,48.7,n
O=c1oc2c(CN3CCN(CCO)CC3)c(O)ccc2cc1-c1ccccc1,n,n,n,n,n
CCc1ccc(NC(=O)C2CCN(c3nnc(-n4c(C)ccc4C)s3)CC2)cc1,n,n,n,n,n
CCOC(=O)Cn1c(=O)oc2cc(S(=O)(=O)N3CCN(c4ccccc4OC)CC3)ccc21,n,n,n,n,n
COc1cccc(NC(=O)CCc2nc(-c3cc(OC)c(OC)c(OC)c3)no2)c1,n,n,n,n,n
COc1ccc2cc(-c3nc4ccc(C(=O)O)cc4[nH]3)c(=O)oc2c1,n,n,n,n,n
O=C(CCn1cccn1)Nc1ccc(Br)cc1F,n,n,n,n,n
COc1ccc(C(c2c(O)cc(C)n(Cc3ccco3)c2=O)N2CCCCC2)cc1OC (stereo not drawn),n,n,n,n,n
N#Cc1cc(C(=O)c2ccccc2O)cn(-c2nccs2)c1=O,292.2,n,553.4,30.3,n
Cc1ccccc1NC(=O)c1cc(N)ccc1N1CCCCC1,n,n,n,n,-55
Cc1ccc(SC(C)C(=O)Nc2ccc(S(=O)(=O)N3CCOCC3)cc2)cc1 (stereo not drawn),n,n,46,n,n
COc1ccccc1NC(=O)CN1C(=O)CC(c2ccc(C)c(C)c2)=Nc2ccccc21,n,n,n,n,n
Cc1cccc(-c2nnc(SCc3cc(=O)c4cccc(Cl)c4[nH]3)n2C)c1,n,n,n,n,n
Cc1onc(-c2ccccc2)c1C(=O)NNC(=S)NC(=O)c1ccc(Br)cc1,n,n,134,n,n
CCCn1c(N)c(N2CCCCC2)c(=O)n(CC(=O)Nc2ccccc2C)c1=O,n,n,n,n,n
CCCCCCCCOC(=O)c1nc(Cl)c(Cl)c(N)c1Cl,n,n,n,n,n
CN1/C(=C\C=Nc2ccc3ccccc3c2)C(C)(C)c2ccccc21,n,n,n,n,n
COc1cc(CNCc2ccc(Br)cc2)cc(OC)c1,n,n,82,n,n
SMILES,TRHR agonist,D1 potentiator,D1 ag,TRHR enhancer,D1 antagonist
CCC1CCCCN1CC(C)(C)NS(=O)(=O)c1ccccc1 (stereo not drawn),n,n,n,n,-44.4
COc1ccc(-c2cc(C(=O)N3CC4(C)CC3CC(C)(C)C4)no2)cc1 (stereo not drawn),n,n,n,n,-33
Cc1ccc2nc(/C(C#N)=C/c3ccc(-c4ccc(F)cc4F)o3)[nH]c2c1,52.1,n,218.7,n,n
CC1(c2ccc(OC(F)F)cc2)NC(=O)N(CC(=O)NC2CCCCC2)C1=O (stereo not drawn),n,n,n,n,n
COc1cc(/C=C(/C#N)C(=O)c2c(C)[nH]c3ccccc23)ccc1OCC#N,n,n,n,n,n
Cc1nc2cc(CO)ccc2n1C,n,n,n,n,n
COC(=O)c1cc2c(cc1NC(=O)c1cnn(-c3ccc(C)cc3)c1-n1cccc1)OCO2,n,n,n,n,n
CCN(C(=O)CCS(=O)(=O)c1cccc2nsnc12)c1cccc(C)c1,n,n,n,n,-57!
Fc1ccc(/C=C2\CCCC3=C2NC(=S)NC3c2ccc(F)cc2)cc1 (stereo not drawn),n,n,n,n,n
Cn1c(=O)c(Oc2ccc(Cl)cc2)c(O)c2ccccc21,n,n,n,n,n
CCOC(=O)N1CCN(c2ccc(C(=O)c3ccccc3)cc2F)CC1,n,n,n,n,-42
Cc1cc(NC(=O)Nc2cc(Cl)ccc2C)no1,n,n,35.5,n,n
Cc1cc(=O)c(C(=O)O)nn1-c1cccc(C(F)(F)F)c1,n,n,n,n,n
Cc1nn(-c2c(Cl)cc(Cl)cc2Cl)c(=O)c2ccccc12,n,n,74.0,n,n
O=C(CSc1cn(CCNC(=O)c2c(F)cccc2F)c2ccccc12)Nc1ccc(F)cc1,n,n,n,n,n
CCC(Sc1nnc2c(n1)[nH]c1ccccc12)C(=O)Nc1nnc(C(C)C)s1 (stereo not drawn),n,n,n,n,n
COc1cccc(-n2cc(C(=O)Nc3cccc(C(F)(F)F)c3)c3ccccc3c2=O)c1,n,n,n,n,n
FC(F)(F)c1cc(CO[C@@H]2CCCN[C@@H]2c2ccccc2)cc(C(F)(F)F)c1,n,n,47,n,n
CCOC(=O)c1c(C(C)(C)C)oc2ccc(O)cc12,n,n,88.2,n,n
CCOc1ccc(N(C)C(=O)CS(=O)(=O)c2cccc3nsnc23)cc1,n,n,n,n,n
Cc1ccc2c(C(=O)CN3CCC4(CC3)OCCO4)c(C)[nH]c2c1,n,n,n,n,n
O=C(c1ccc(S(=O)(=O)NCC2CCCO2)cc1)N1CCc2ccccc21 (stereo not drawn),n,n,n,n,-51
CCc1ccc(NC(=S)NC2CC3CCC(C2)N3Cc2ccco2)cc1 (stereo not drawn),n,n,n,n,-76.7
Cc1ccc(NC(=O)c2ccc(S(=O)(=O)N3CCC(C)CC3)cc2)cc1,n,n,n,n,-39
Clc1ccc(-c2nnc3n2CCCS3)cc1,n,n,n,34,n
SMILES,TRHR agonist,D1 potentiator,D1 ag,TRHR enhancer,D1 antagonist
CCCNC(=S)NC1CC2CCC(C1)N2Cc1ccccc1 (stereo not drawn),n,n,n,n,n
Cc1cc(C)nc(SCC(=O)c2ccc(O)cc2O)n1,n,n,n,n,-42.7
COc1ccc(OC)c(NC(=O)CN2C(=O)COc3ccc(S(=O)(=O)NC4CCCC4)cc32)c1,n,n,n,n,n
Oc1ccccc1-c1nc(/C=C/c2ccccc2Cl)nn1-c1ccccc1,n,n,n,n,n
Cn1c(C(=O)NCc2ccccc2Cl)cc2sc(Cl)cc21,n,n,n,n,n
COc1cn(CC(=O)Nc2ccc(F)cc2)c(CN2CCCCC2)cc1=O,n,n,n,n,n

# Compound activity deposited in PubChem BioAssay by National Center for Advancing Translational Sciences (NCATS).
